From PubChem BioAssay (Tox21)
Records with an inconclusive call do not appear. Calls of active or inactive are those of the source. Unless noted, calls follow the shape of the dose curve; as a rule, active = well fitted curve in the direction sought with a large enough effect in the repeat runs; inconclusive = weak or mixed curves; inactive = no such curve, though single readings can be large; an effect the other way counts as inactive or inconclusive.

Experiments:
[1] = A CellTox Green Cytotoxicity Assay to monitor cytotoxicity in HEK293 cells - 32 hour (AID 1224881); also: nearly all actives have a fitted effect of over 40% in size
Method in brief: (§1)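 Cytotoxicity was tracked continuously in HEK293 cells by a DNA-binding dye excluded from viable cells. Compounds were transferred in DMSO 5 h after seeding; fluorescence was recorded at intervals up to 40 h.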

[2] = A CellTox Green Cytotoxicity Assay to monitor cytotoxicity in HepG2 cells - 0 hour (AID 1224882); also: nearly all actives have a fitted effect of over 35% in size
Method in brief: (§2)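 Real-time, homogeneous cytotoxicity readout: dead-cell DNA staining by CellTox Green in HepG2 monolayers, fluorescence measured at timed intervals up to 40 h of continuous compound exposure.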

[3] = A CellTox Green Cytotoxicity Assay to monitor cytotoxicity in HepG2 cells - 32 hour (AID 1224883); also: nearly all actives have a fitted effect of over 50% in size
Method in brief: as §2

[4] = A CellTox Green Cytotoxicity Assay to monitor cytotoxicity in HEK293 cells - 8 hour (AID 1224884); also: nearly all actives have a fitted effect of over 35% in size
Method in brief: as §1

[5] = qHTS RealTime-Glo MT Cell Viability Assay in HepG2 cells - 16 hour (AID 1224885); also: nearly all actives have a fitted effect of over 50% in size
Method in brief: (§3)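 HepG2 cells were seeded at 600 cells/well together with NanoLuc luciferase and a cell-permeant prosubstrate, preincubated 5 h at 37 C/5% CO2, then pin-dosed with compounds in DMSO. Nonlytic luminescence from viable cells was read at each time point.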

[6] = qHTS RealTime-Glo MT Cell Viability Assay in HEK293 cells - 24 hour (AID 1224886); also: top concentration of the series differs between compounds; nearly all actives have a fitted effect of over 50% in size
Method in brief: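 HEK293 cells were seeded at 600 cells/well together with NanoLuc luciferase and cell-permeant prosubstrate, preincubated 5 h at 37 C/5% CO2, then given compound in DMSO by pintool. Luminescence from viable-cell prosubstrate reduction was read repeatedly over 40 h.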

[7] = qHTS RealTime-Glo MT Cell Viability Assay in HEK293 cells - 8 hour (AID 1224887); also: top concentration of the series differs between compounds; nearly all actives have a fitted effect of over 50% in size
Method in brief: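 Nonlytic bioluminescent viability monitoring. HEK293 at 600 cells/well with reagent; 5 h settle; compound transfer by pintool; plates held at 37 C and read at set time points.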

[8] = A CellTox Green Cytotoxicity Assay to monitor cytotoxicity in HEK293 cells - 16 hour (AID 1224888); also: nearly all actives have a fitted effect of over 35% in size
Method in brief: as §1

[9] = A CellTox Green Cytotoxicity Assay to monitor cytotoxicity in HepG2 cells - 8 hour (AID 1224890); also: nearly all actives have a fitted effect of over 45% in size
Method in brief: as §2

[10] = qHTS assay to identify small molecule antagonists of the estrogen receptor alpha (ER-alpha) signaling pathway using the BG1 cell line in the presence of 0.1 nM 17-beta-estradiol - cell viability counter screen (AID 1259241); also: nearly all actives have a fitted effect of over 40% in size
Method in brief: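 Live-cell protease activity (CellTiter-Fluor fluorescence, 30 min) was read in the same wells after VM7Luc4E2 cells had been exposed to compounds with 0.1 nM 17beta-estradiol for 22 hr at 37C.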

[11] = qHTS assay to identify small molecule antagonists of the androgen receptor (AR) signaling pathway using the MDA cell line in the presence of 0.5 nM R1881 - cell viability counter screen (AID 1259242); also: nearly all actives have a fitted effect of over 45% in size
Method in brief: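 Cytotoxicity toward MDA-kb2 cells is measured by CellTiter-Fluor live-cell protease fluorescence after 16 hr compound exposure at 37C in the presence of 0.5 nM R1881 stimulator.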

[12] = qHTS assay to identify small molecule phospholipidosis (PLD) inducers (AID 1259344; active = well fitted curve in the direction sought with a large enough effect; an effect the other way counts as inactive or inconclusive)
Method in brief: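 HepG2 cells grown on collagen I take up LipidTOX Red while exposed to compound for 24 h; after fixation they are imaged at 20x and pit metrics are extracted.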

[13] = qHTS assay to identify small molecule HDAC inhibitors (AID 1259364); also: top concentration of the series differs between compounds; nearly all actives have a fitted effect of over 45% in size
Method in brief: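 Homogeneous cell-based luminescent assay of endogenous class I/II HDAC activity; HCT-116 cells, 2 h compound exposure, 30 min HDAC-Glo development at RT.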

[14] = qHTS assay to identify small molecule agonists of the sonic hedgehog signaling (Shh) pathway - cell viability counter screen (AID 1259366); also: nearly all actives have a fitted effect of over 50% in size
Method in brief: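 CellTiter-Fluor fluorescence read-out, 1 hr at 37C, added after 23hr compound exposure. Cells: 3T3 Gli1-Luc, an NIH/3T3 clone with stably integrated Gli1-Luc reporter, plated 4hr before compound.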

[15] = qHTS assay to identify small molecule antagonists of the sonic hedgehog signaling (Shh) pathway - cell viability counter screen (AID 1259367); also: nearly all actives have a fitted effect of over 55% in size
Method in brief: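 After a 4 hr settling period, 3T3 Gli1-Luc cells were treated with DMSO-dissolved chemicals and conditioned medium, kept 24 hr at 37C in 5% CO2, and assayed for viability by CellTiter-Fluor fluorescence following 1 hr reagent incubation.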

[16] = qHTS assay to identify small molecule agonists of the sonic hedgehog signaling (Shh) pathway (AID 1259368; calls by dose curve;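 also: NIH/3T3-derived 3T3Gli1-Luc cells carrying a stable Gli1-driven firefly luciferase reporter; series mostly up to about 92 µM; nearly all actives have a fitted effect of over 15% in size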)
Method in brief: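 Steps: seed 3T3 Gli1-Luc cells, incubate 4 hr at 37 C, pin-transfer compounds in DMSO alongside a positive control, incubate 24 hr, add luciferase detection reagent, wait 30 min at room temperature, read luminescence.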

[17] = qHTS RealTime-Glo MT Cell Viability Assay in HepG2 cells - 0 hour (AID 1224889); also: nearly all actives have a fitted effect of over 50% in size
Method in brief: as §3

[18] = target: Androgen receptor (Homo sapiens) (UniProt P10275); experiment: qHTS assay to identify small molecule antagonists of the androgen receptor (AR) signaling pathway using the MDA cell line in the presence of 0.5 nM R1881 (AID 1259243); also: nearly all actives have a fitted effect of over 50% in size
Method in brief: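 Steps: seed MDA-kb2 cells, incubate 5 hr at 37C; pin-transfer compounds in DMSO; add R1881 to 0.5 nM final; incubate 16 hr; add ONE-Glo, wait 30 min at room temperature; read luminescence.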

[19] = target: Estrogen receptor (Homo sapiens) (UniProt P03372); experiment: qHTS assay to identify small molecule antagonists of the estrogen receptor alpha (ER-alpha) signaling pathway using the BG1 cell line in the presence of 0.1 nM 17-beta-estradiol (AID 1259244); also: nearly all actives have a fitted effect of over 50% in size
Method in brief: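 After 5 days in hormone-depleted medium (charcoal-stripped serum, no phenol red), VM7Luc4E2 cells were seeded, incubated 24 h, then co-treated with compound and 0.1 nM (final) estradiol for 22 h before luminescence detection.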

[20] = qHTS assay to identify small molecule HDAC inhibitors - cell viability counter screen (AID 1259365)
Method in brief: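 HCT-116 (wild type), 1,500 cells/well, overnight 37C/5% CO2; compound in DMSO 2hr; CellTiter-Glo 30min RT; luminescence read.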
% is scaled to controls: 0 for no effect and ±100 for the full control effect.

Androgen receptor (Homo sapiens), sequence (P10275 whole entry, looked up): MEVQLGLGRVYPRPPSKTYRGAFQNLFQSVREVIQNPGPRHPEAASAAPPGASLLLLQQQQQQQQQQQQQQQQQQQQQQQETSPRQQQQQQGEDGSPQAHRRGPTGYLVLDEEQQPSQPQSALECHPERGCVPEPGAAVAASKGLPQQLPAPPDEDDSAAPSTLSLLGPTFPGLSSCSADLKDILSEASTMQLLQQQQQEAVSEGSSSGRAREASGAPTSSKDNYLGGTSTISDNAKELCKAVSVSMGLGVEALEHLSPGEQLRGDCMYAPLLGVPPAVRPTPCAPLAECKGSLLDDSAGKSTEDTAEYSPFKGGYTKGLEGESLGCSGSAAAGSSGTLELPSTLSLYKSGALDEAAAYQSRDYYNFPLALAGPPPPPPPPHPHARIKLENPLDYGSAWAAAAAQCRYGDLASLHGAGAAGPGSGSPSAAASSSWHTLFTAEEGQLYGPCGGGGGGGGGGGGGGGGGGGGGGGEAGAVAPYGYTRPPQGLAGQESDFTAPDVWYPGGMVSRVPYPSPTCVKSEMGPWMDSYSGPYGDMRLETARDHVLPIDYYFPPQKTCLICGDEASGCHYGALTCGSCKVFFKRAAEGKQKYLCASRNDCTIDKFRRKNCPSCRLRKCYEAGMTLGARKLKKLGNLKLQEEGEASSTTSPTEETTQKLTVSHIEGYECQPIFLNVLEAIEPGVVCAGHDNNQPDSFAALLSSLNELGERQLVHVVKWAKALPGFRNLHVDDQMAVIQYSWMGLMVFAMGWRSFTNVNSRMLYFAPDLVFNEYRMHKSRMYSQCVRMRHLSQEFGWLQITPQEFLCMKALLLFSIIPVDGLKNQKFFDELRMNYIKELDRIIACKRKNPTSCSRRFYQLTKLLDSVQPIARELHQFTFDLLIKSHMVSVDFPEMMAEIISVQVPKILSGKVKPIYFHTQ
Estrogen receptor (Homo sapiens), sequence (P03372 whole entry, looked up): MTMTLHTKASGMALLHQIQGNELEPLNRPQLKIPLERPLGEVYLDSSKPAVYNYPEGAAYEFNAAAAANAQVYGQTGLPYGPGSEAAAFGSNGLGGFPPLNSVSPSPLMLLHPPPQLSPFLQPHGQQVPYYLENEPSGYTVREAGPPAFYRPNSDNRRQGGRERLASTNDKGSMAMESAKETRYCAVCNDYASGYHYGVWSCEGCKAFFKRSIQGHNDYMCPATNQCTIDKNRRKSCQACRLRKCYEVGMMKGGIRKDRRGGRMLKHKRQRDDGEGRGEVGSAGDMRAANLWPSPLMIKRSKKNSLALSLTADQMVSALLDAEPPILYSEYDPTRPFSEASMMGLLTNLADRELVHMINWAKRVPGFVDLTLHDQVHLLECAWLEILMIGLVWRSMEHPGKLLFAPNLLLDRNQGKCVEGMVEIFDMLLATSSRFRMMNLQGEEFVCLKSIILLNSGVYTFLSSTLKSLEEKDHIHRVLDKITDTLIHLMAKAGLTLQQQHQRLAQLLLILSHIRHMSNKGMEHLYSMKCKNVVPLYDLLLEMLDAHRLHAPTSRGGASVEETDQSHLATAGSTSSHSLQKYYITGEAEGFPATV

COc1ccc(-c2cc(=O)c3c(O)cc(O[C@@H]4O[C@H](CO[C@@H]5O[C@@H](C)[C@H](O)[C@@H](O)[C@H]5O)[C@@H](O)[C@H](O)[C@H]4O)cc3o2)cc1O
inactive: Potency [1] | outcome [2] | Potency [3] | Potency [4] | outcome [5] | Potency [6] | Potency [7] | outcome [8] | outcome [9] | Potency [10] | outcome [11] | outcome [12] | Potency [13] | Potency [14] | Potency [15] | outcome [16]

O=C1c2ccccc2C(=O)N1CCl
inactive: Potency [1] | outcome [2] | Potency [3] | Potency [4] | outcome [5] | Potency [6] | outcome [8] | Potency [17] | outcome [9] | Potency [10] | outcome [11] | Potency [18] | Potency [19] | Potency [13] | outcome [20] | Potency [14] | Potency [15] | outcome [16]

N[C@@H](COP(=O)(O)O)C(=O)O
inactive: cytotoxicity increase [1] -6.18% [at 15.8 µM] | cytotoxicity [2] 0.162% [at 15.8 µM] | cytotoxicity increase [3] -0.733% [at 15.8 µM] | cytotoxicity increase [4] -2.54% [at 15.8 µM] | activity change, negative = cytotoxic [5] 1.13% [at 15.8 µM] | activity change, negative = cytotoxicity [6] 1.75% [at 15.8 µM] | activity change, negative = cytotoxicity [7] 10.1% [at 15.8 µM] | activity change, negative = cytotoxicity [17] -1.1% [at 15.8 µM] | cytotoxicity increase [9] 3.11% [at 15.8 µM] | activity change, negative = cytotoxicity [10] 0.527% [at 19 µM] | viability change, negative = cytotoxic [11] 4.56% [at 19 µM] | outcome [12] | activity change, negative = inhibition [13] -0.0158% [at 19 µM] | activity change, negative = cytotoxicity [20] 0.384% [at 19 µM] | viability change, negative = cytotoxic [14] -4.16% [at 19 µM] | viability change, negative = cytotoxic [15] 5.61% [at 19 µM] | activity change [16] -1.5% [at 18.9 µM]

Cc1cccc(C)c1OCC(C)N (stereo unspecified)
inactive: Potency [1] | outcome [2] | Potency [3] | Potency [4] | outcome [5] | Potency [6] | Potency [7] | outcome [8] | outcome [9] | outcome [11] | Potency [19] | outcome [12] | Potency [13] | outcome [20] | Potency [14] | Potency [15] | outcome [16]

Cc1ccc(C=O)cc1C
inactive: Potency [1] | outcome [2] | Potency [3] | Potency [4] | outcome [5] | Potency [6] | Potency [7] | outcome [8] | outcome [9] | Potency [10] | outcome [11] | Potency [13] | outcome [20] | Potency [14] | Potency [15] | outcome [16]

COCCOCCOCCOCCOCCO
inactive: Potency [1] | outcome [2] | Potency [3] | Potency [4] | outcome [5] | Potency [6] | Potency [7] | outcome [8] | outcome [9] | Potency [10] | outcome [11] | Potency [13] | outcome [20] | Potency [14] | Potency [15] | outcome [16]

O=C(NCC(O)CO)c1c(I)c(C(=O)NCC(O)CO)c(I)c(N(CCO)C(=O)CO)c1I (stereo unspecified)
inactive: Potency [1] | outcome [2] | Potency [3] | Potency [4] | outcome [5] | Potency [6] | Potency [7] | Potency [17] | outcome [9] | Potency [10] | outcome [11] | outcome [12] | Potency [13] | outcome [20] | Potency [14] | Potency [15] | outcome [16]

NCCN1CCOCC1
inactive: Potency [1] | outcome [2] | Potency [3] | Potency [4] | outcome [5] | Potency [6] | Potency [7] | outcome [8] | outcome [9] | Potency [10] | outcome [11] | Potency [13] | outcome [20] | Potency [14] | Potency [15] | outcome [16]

OCCC(F)(F)C(F)(F)C(F)(F)C(F)(F)C(F)(F)C(F)(F)C(F)(F)C(F)(F)F
inactive: Potency [1] | outcome [2] | Potency [3] | Potency [4] | outcome [5] | Potency [6] | Potency [7] | outcome [9] | Potency [10] | outcome [11] | Potency [18] | Potency [13] | outcome [20] | Potency [14] | Potency [15] | outcome [16]

CCn1ccc(NS(=O)(=O)c2ccc(N)cc2)nc1=O
inactive: Potency [1] | outcome [2] | Potency [3] | Potency [4] | outcome [5] | Potency [6] | Potency [7] | Potency [17] | outcome [9] | Potency [10] | Potency [19] | Potency [13] | Potency [14] | Potency [15] | outcome [16]

COC(=O)C1CC(=O)C(C(=O)OC)CC1=O (stereo unspecified)
inactive: cytotoxicity increase [1] 0.949% [at 6.97 µM] | cytotoxicity [2] -5.98% [at 6.97 µM] | cytotoxicity increase [3] -7.66% [at 6.97 µM] | cytotoxicity increase [4] 10.4% [at 6.97 µM] | activity change, negative = cytotoxic [5] -8.58% [at 6.97 µM] | activity change, negative = cytotoxicity [6] 0.682% [at 6.97 µM] | activity change, negative = cytotoxicity [7] 5.57% [at 6.97 µM] | activity change, negative = cytotoxicity [17] -20.4% [at 6.97 µM] | cytotoxicity increase [9] -5.53% [at 6.97 µM] | activity change, negative = cytotoxicity [10] 7.13% [at 8.39 µM] | activity change, negative = inhibition [13] -0.18% [at 8.39 µM] | activity change, negative = cytotoxicity [20] 0.106% [at 8.39 µM] | viability change, negative = cytotoxic [14] 11.2% [at 8.39 µM] | viability change, negative = cytotoxic [15] 1.71% [at 8.39 µM] | activity change [16] -2.11% [at 8.39 µM]

CC(CN)CC(C)(C)CCN (stereo unspecified)
inactive: Potency [1] | outcome [2] | Potency [3] | Potency [4] | outcome [5] | Potency [6] | Potency [7] | Potency [17] | outcome [9] | Potency [10] | Potency [13] | outcome [20] | Potency [14] | Potency [15] | outcome [16]

CC(=O)/C=C/C1C(C)=CCC(C)C1(C)C (stereo unspecified)
inactive: Potency [1] | outcome [2] | Potency [3] | Potency [4] | outcome [5] | Potency [6] | Potency [7] | Potency [17] | outcome [9] | Potency [10] | outcome [11] | Potency [19] | Potency [13] | outcome [20] | Potency [14] | Potency [15] | outcome [16]

CCOC(=O)/C=C/c1ccccc1
inactive: Potency [1] | outcome [2] | Potency [3] | Potency [4] | outcome [5] | Potency [6] | Potency [7] | outcome [9] | outcome [11] | Potency [13] | outcome [20] | Potency [14] | Potency [15] | outcome [16]

N[C@@H](CCC(=O)Nc1ccc([N+](=O)[O-])cc1)C(=O)O
inactive: Potency [1] | outcome [2] | Potency [3] | Potency [4] | outcome [5] | Potency [6] | Potency [7] | Potency [17] | outcome [9] | Potency [10] | Potency [18] | Potency [13] | outcome [20] | Potency [14] | Potency [15] | outcome [16]
